Assay in all cases: DAPPL (digital affinity profiling via proximity ligation, sequencing); 10 mM Tris-HCl pH 7.5, 50 mM NaCl, 1 mM DTT, 4% glycerol, room temperature, 30 min; GST-TFs on glutathione beads, 16-mer random dsDNA library, 0.1% formaldehyde crosslink after washing; high values mean tight binding
One assay deals with T1, FLI1 (Homo sapiens, UniProt Q01543 1-452).
T1 sequence: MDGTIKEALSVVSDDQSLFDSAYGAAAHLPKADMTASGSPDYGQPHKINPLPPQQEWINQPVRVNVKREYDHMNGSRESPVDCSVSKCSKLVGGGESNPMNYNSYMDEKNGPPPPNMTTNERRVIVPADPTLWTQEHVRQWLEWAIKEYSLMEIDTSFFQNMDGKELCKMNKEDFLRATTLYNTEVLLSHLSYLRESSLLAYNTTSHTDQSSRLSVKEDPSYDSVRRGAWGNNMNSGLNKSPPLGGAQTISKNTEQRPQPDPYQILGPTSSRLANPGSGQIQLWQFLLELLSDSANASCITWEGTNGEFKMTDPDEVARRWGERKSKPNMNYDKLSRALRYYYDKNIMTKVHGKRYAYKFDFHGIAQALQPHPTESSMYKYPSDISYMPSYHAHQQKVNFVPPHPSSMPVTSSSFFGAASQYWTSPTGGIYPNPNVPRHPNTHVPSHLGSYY
Conditions: protein: recombinant; tags: N-terminal GST; dsDNA, one strand shown. An outline of the steps: (§1)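 Sequencing on an Illumina NextSeq500 followed washing, crosslinking with 0.1% formaldehyde, proximity ligation (BsaI/T4 ligase, 1 h, 37 °C) and PCR amplification of pools that had been incubated for 30 min at room temperature with 200 nmole of a random double-stranded 16-mer DNA library in Tris/NaCl/DTT/glycerol buffer. Each pool held DNA-barcoded human transcription factors, expressed in yeast as GST fusions and captured on glutathione beads, plus a tag-only sample. Binding signal is a hexamer's read frequency for a factor divided by its frequency in the tag-only sample.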

In a further assay the target is T2, ELK1 (Homo sapiens, UniProt P19419 1-428).
T2 sequence: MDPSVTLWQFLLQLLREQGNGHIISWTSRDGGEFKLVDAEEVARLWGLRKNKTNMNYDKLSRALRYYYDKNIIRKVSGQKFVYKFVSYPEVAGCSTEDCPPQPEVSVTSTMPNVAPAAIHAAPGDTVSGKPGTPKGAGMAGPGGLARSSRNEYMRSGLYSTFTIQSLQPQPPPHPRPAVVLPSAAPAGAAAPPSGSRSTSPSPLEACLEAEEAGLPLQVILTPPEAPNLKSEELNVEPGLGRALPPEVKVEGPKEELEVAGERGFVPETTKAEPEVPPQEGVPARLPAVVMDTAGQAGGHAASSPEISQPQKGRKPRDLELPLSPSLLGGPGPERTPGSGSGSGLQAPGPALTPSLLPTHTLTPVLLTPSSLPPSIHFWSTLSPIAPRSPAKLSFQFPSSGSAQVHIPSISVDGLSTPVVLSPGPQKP
The following applies: protein: recombinant; tags: N-terminal GST; dsDNA, one strand shown. The procedure, abridged:
as §1

The target of a further assay is T3, GABPA (Homo sapiens, UniProt Q06546 1-454).
T3 sequence: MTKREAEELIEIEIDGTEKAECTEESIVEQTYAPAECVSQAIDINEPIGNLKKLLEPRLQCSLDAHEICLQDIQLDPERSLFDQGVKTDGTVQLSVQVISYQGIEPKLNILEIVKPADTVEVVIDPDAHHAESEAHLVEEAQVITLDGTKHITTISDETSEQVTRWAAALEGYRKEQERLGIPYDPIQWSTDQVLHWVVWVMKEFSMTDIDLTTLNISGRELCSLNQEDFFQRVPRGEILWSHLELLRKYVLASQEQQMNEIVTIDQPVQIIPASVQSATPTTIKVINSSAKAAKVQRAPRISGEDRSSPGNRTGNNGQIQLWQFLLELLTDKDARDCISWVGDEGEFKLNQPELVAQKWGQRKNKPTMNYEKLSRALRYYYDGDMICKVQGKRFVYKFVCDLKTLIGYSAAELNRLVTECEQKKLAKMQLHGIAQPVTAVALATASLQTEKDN
The following applies: protein: recombinant; tags: N-terminal GST; dsDNA, one strand shown. An outline of the steps: as §1

The next assay addresses T4, ERG (Homo sapiens, UniProt P11308 1-479).
T4 sequence: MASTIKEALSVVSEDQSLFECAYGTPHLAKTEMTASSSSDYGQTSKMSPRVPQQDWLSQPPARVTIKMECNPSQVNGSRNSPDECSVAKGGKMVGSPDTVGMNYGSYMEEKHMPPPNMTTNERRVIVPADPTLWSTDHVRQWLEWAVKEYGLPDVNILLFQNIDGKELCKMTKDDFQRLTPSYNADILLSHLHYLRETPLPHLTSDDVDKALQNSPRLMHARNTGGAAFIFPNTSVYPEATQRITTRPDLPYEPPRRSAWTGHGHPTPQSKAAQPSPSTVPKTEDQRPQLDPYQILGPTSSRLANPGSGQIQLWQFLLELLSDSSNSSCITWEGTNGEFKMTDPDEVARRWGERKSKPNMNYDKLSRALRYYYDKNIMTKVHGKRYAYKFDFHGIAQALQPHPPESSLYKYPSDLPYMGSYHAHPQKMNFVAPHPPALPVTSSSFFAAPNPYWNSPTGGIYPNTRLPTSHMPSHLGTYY
The following applies: protein: recombinant; tags: N-terminal GST; dsDNA, one strand shown. The procedure, abridged: as §1

The target in a further assay is ELF1 (Homo sapiens, UniProt P32519 1-619). Conditions: protein: recombinant; tags: N-terminal GST; dsDNA, one strand shown. An outline of the steps:
as §1

For another assay, the target named is T5, EHF (Homo sapiens, UniProt Q9NZC4 1-300).
T5 sequence: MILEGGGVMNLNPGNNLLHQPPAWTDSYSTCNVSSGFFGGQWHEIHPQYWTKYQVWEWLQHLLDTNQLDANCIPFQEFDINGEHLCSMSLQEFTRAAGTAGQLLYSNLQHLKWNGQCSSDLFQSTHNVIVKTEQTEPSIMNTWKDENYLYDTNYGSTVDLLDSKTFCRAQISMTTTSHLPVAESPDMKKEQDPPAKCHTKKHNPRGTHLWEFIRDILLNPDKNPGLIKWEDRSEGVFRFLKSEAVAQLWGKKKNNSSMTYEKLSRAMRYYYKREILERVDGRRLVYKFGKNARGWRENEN
The following applies: protein: recombinant; tags: N-terminal GST; dsDNA, one strand shown. An outline of the steps:
as §1

For a further assay, the target named is SPI1 (Homo sapiens, UniProt P17947 1-270). Conditions: protein: recombinant; tags: N-terminal GST; dsDNA, one strand shown. The procedure, abridged: as §1
The target of another assay is SPIB (Homo sapiens, UniProt Q01892 1-262). Conditions: protein: recombinant; tags: N-terminal GST; dsDNA, one strand shown. The procedure, abridged: as §1
The next assay addresses T6, ELK3 (Homo sapiens, UniProt P41970 1-407).
T6 sequence: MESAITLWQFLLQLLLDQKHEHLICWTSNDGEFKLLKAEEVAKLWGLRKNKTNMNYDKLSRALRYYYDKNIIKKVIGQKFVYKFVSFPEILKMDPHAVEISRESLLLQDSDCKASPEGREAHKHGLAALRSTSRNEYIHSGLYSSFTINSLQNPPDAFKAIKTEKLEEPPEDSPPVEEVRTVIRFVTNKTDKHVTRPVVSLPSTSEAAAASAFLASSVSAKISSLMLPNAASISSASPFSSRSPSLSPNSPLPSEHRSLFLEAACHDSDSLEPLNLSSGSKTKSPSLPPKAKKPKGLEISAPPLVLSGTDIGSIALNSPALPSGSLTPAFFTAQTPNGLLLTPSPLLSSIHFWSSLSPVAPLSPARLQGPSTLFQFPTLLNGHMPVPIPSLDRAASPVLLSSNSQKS
The following applies: protein: recombinant; tags: N-terminal GST; dsDNA, one strand shown. The procedure, abridged:
as §1

The next assay deals with T7, FEV (Homo sapiens, UniProt Q99581 1-238).
T7 sequence: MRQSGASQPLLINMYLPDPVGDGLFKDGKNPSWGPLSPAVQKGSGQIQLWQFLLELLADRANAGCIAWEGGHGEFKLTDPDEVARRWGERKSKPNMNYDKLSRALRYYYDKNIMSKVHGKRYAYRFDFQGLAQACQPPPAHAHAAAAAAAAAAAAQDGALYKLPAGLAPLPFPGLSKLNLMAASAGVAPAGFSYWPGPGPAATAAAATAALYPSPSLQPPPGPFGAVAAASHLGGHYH
The following applies: protein: recombinant; tags: N-terminal GST; dsDNA, one strand shown. An outline of the steps:
as §1

The target in another assay is ETV5 (Homo sapiens, UniProt P41161 1-510). The following applies: protein: recombinant; tags: N-terminal GST; dsDNA, one strand shown. An outline of the steps:
as §1

Another assay has as its target HSF1 (Homo sapiens, UniProt Q00613 1-529). The following applies: protein: recombinant; tags: N-terminal GST; chain copies: 3; dsDNA, one strand shown. The procedure, abridged: as §1
The target of another assay is T8, SPIC (Homo sapiens, UniProt Q8N5J4 1-248).
T8 sequence: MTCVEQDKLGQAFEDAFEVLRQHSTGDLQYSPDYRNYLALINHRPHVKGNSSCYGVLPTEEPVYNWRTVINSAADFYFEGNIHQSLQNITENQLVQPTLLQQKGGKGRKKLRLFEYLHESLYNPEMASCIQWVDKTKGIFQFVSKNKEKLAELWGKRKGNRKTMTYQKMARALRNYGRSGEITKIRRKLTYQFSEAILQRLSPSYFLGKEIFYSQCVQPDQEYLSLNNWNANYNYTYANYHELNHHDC
The following applies: protein: recombinant; tags: N-terminal GST; dsDNA, one strand shown. The procedure, abridged:
as §1

Another assay addresses ELF4 (Homo sapiens, UniProt Q99607 1-663). Conditions: protein: recombinant; tags: N-terminal GST; dsDNA, one strand shown. The procedure, abridged:
as §1

Another assay addresses T9, ELK4 (Homo sapiens, UniProt P28324-2 1-405).
T9 sequence: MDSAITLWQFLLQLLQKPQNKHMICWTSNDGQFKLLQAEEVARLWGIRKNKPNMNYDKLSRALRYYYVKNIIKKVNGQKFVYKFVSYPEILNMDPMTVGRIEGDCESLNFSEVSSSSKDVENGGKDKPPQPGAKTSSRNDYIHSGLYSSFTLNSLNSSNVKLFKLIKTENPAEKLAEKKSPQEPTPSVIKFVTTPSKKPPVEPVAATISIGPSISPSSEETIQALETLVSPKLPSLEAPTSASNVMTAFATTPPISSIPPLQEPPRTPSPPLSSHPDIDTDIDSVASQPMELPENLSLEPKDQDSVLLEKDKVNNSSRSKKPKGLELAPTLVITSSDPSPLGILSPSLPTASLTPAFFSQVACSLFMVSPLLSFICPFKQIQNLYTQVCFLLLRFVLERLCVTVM
The following applies: protein: recombinant; tags: N-terminal GST; dsDNA, one strand shown. The procedure, abridged: as §1

The target of another assay is T10, ETV2 (Homo sapiens, UniProt O00321 1-342).
T10 sequence: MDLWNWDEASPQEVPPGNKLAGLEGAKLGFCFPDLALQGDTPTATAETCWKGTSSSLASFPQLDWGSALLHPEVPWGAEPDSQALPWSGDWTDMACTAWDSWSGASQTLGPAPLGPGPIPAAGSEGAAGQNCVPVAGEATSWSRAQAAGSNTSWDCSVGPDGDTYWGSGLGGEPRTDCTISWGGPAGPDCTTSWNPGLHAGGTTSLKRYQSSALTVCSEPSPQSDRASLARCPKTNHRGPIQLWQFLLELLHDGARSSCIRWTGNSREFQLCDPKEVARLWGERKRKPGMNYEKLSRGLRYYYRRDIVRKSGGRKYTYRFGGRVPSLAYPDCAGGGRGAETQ
The following applies: protein: recombinant; tags: N-terminal GST; dsDNA, one strand shown. The procedure, abridged: as §1

For another assay, the target named is T11, ELF3 (Homo sapiens, UniProt P78545 1-371).
T11 sequence: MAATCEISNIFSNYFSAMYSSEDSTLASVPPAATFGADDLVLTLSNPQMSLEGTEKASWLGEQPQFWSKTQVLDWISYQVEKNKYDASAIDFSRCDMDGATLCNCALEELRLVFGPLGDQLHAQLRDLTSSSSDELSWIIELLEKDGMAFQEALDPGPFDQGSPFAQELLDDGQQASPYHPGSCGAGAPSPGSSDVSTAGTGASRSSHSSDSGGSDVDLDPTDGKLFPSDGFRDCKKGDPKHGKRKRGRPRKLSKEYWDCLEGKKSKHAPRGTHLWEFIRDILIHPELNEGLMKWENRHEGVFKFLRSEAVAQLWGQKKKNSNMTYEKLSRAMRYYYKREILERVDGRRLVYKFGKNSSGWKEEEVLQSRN
Conditions: protein: recombinant; tags: N-terminal GST; dsDNA, one strand shown. The procedure, abridged:
as §1

The next assay deals with ETV1 (Homo sapiens, UniProt P50549 1-477). Conditions: protein: recombinant; tags: N-terminal GST; dsDNA, one strand shown. An outline of the steps: as §1
Sequence of ETV1 (P50549 whole entry): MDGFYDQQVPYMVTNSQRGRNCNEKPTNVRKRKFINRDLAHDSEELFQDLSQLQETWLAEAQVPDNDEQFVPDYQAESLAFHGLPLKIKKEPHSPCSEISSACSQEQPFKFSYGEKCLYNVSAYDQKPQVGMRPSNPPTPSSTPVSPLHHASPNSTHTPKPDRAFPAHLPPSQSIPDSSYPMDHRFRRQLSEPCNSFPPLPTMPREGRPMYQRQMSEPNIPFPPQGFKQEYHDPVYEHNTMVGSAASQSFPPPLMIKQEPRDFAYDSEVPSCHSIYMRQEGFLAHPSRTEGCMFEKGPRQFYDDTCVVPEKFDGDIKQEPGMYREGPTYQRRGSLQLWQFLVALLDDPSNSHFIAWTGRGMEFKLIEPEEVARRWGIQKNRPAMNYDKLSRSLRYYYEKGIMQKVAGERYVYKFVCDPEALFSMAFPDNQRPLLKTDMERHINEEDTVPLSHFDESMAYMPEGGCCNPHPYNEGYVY

Sequence of HSF1 (Q00613 whole entry): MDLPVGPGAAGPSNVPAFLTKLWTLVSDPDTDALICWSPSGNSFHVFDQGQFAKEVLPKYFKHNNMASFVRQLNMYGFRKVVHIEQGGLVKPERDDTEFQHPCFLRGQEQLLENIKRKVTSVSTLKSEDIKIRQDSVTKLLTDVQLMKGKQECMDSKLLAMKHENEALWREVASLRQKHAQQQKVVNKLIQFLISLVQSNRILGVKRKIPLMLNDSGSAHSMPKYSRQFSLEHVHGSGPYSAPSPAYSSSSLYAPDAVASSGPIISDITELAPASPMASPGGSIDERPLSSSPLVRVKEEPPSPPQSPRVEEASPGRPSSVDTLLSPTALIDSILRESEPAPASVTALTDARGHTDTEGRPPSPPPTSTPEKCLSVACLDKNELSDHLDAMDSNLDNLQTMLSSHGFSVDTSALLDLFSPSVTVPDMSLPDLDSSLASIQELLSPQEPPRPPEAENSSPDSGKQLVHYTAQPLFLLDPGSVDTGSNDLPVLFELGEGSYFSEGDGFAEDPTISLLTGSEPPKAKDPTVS
Sequence of SPIB (Q01892 whole entry): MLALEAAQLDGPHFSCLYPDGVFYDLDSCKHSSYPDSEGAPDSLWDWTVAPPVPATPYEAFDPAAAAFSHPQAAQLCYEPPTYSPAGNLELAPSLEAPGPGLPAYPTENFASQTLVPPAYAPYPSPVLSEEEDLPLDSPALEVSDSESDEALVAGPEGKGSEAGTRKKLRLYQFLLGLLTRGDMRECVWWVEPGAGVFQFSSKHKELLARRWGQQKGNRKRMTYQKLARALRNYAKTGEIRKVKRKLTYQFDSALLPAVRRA
Sequence of ELF4 (Q99607 whole entry): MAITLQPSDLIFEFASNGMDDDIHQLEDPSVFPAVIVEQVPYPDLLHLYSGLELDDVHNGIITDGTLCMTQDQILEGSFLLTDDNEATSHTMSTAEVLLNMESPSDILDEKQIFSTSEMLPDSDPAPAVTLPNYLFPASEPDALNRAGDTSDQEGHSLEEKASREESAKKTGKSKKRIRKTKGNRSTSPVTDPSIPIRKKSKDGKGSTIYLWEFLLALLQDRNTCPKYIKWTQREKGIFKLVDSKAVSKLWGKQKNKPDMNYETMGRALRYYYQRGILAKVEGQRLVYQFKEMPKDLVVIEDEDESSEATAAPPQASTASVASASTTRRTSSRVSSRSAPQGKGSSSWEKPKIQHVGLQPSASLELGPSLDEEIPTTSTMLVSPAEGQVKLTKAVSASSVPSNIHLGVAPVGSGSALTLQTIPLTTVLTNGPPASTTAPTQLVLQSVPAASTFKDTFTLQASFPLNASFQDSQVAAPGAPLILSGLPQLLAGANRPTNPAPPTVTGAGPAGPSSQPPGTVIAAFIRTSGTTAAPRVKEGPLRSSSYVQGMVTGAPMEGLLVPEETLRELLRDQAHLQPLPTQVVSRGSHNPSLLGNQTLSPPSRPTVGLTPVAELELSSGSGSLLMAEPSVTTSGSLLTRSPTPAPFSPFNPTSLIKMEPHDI
Sequence of ETV5 (P41161 whole entry): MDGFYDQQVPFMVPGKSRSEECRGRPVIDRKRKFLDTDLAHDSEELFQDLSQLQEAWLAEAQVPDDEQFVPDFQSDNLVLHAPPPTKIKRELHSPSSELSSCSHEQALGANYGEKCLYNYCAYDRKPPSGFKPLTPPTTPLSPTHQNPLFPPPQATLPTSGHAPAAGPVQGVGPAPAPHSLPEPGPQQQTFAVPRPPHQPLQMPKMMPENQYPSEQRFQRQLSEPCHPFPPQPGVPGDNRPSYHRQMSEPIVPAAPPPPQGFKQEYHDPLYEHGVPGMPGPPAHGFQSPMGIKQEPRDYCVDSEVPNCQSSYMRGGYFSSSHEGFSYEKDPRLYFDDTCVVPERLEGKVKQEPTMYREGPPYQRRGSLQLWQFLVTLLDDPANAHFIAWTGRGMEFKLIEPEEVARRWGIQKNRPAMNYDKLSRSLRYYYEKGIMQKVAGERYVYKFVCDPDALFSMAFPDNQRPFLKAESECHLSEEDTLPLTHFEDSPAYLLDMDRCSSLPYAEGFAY
Sequence of ELF1 (P32519 whole entry): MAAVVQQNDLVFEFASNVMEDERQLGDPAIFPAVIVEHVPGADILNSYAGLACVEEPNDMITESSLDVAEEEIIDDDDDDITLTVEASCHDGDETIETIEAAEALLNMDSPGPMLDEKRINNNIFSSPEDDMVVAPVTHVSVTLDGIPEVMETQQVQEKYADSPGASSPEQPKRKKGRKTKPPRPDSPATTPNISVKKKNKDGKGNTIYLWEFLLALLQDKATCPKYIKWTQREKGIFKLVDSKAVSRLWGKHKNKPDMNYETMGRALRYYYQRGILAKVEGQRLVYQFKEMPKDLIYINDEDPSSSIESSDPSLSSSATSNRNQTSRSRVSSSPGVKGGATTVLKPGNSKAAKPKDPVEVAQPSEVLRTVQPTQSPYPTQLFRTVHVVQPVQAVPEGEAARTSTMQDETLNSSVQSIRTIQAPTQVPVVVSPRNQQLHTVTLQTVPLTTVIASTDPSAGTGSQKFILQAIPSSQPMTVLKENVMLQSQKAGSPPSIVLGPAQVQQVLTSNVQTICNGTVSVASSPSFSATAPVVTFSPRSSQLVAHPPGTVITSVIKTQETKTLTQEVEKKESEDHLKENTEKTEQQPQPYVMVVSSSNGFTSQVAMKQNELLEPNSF

Consider GCAACT, for which the binding signal is 1.22 fold enrichment (6-mer frequency, TF over GST control) in the assay with FLI1; 1.19 fold enrichment (6-mer frequency, TF over GST control) with ELK1; 1.19 fold enrichment (6-mer frequency, TF over GST control) with GABPA; 1.33 fold enrichment (6-mer frequency, TF over GST control) with ERG; 1.29 fold enrichment (6-mer frequency, TF over GST control) in the assay with ELF1; 1.2 fold enrichment (6-mer frequency, TF over GST control) with EHF. Moreover, the binding signal is 1.23 fold enrichment (6-mer frequency, TF over GST control) in the assay with SPI1; 1.22 fold enrichment (6-mer frequency, TF over GST control) with SPIB; 1.14 fold enrichment (6-mer frequency, TF over GST control) with ELK3; 1.27 fold enrichment (6-mer frequency, TF over GST control) with FEV; 1.2 fold enrichment (6-mer frequency, TF over GST control) in the assay with ETV5; 1.05 fold enrichment (6-mer frequency, TF over GST control) in the assay with HSF1. Moreover, the binding signal with SPIC was 1.3 fold enrichment (6-mer frequency, TF over GST control); with ELF4, 1.2 fold enrichment (6-mer frequency, TF over GST control); with ELK4 it was 1.2 fold enrichment (6-mer frequency, TF over GST control); with ETV2, 1.04 fold enrichment (6-mer frequency, TF over GST control); with ELF3, 1.12 fold enrichment (6-mer frequency, TF over GST control); with ETV1 it was 1.25 fold enrichment (6-mer frequency, TF over GST control).

The record behind these values is article PMC7862700, “An all-to-all approach to the identification of sequence-specific readers for epigenetic DNA modifications on cytosine”.
